Laboratory results: the supplement of paper PMC10849652
Of roughly 8,800 targets only a part is listed; those with a hit were picked by preference. About 0.5% of all pairs of compound and target were hits.

compound: CNC(=O)C1=CC=CC=C1NC2=NC(=NC=C2Cl)NC3=C(C=C(C=C3)N4CCOCC4)OC; experiment: log2 fold change, soluble protein after heating vs DMSO (PISA); higher = thermal stabilisation; K562 lysate, 10 uM; active = over 0.2 and 3.5 SD of the protein, either way, in both replicates (recomputed)
Outline: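 Pellets of K562 cells were dounce-homogenised in PBS pH 7.4 with 1 mM MgCl2, and the crude extract was held at 1 mg/mL protein for a 30 min treatment with 10 μM compound. Aliquots were heated for 3 min over 48°C-58°C and pooled before NP-40 was added to 0.5% at 4°C. The supernatant from 21,000xg for 90 min was quantified by TMTpro 16plex LC-MS/MS with channel sums equalised. Values are reported from duplicates as log-two fold change in thermal stability relative to solvent controls.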

Chain of UniProt Q15843 (Q15843 whole entry, looked up): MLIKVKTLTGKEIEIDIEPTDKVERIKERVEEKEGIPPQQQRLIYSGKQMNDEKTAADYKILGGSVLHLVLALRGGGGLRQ
Chain of UniProt Q9NZJ9 (Q9NZJ9 whole entry, looked up): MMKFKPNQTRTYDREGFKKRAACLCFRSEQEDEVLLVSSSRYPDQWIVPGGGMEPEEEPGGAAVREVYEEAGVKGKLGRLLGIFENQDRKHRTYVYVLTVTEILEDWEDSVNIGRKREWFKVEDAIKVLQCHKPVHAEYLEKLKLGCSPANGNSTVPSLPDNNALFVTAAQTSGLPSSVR
Chain of UniProt Q15021 (Q15021 whole entry, looked up): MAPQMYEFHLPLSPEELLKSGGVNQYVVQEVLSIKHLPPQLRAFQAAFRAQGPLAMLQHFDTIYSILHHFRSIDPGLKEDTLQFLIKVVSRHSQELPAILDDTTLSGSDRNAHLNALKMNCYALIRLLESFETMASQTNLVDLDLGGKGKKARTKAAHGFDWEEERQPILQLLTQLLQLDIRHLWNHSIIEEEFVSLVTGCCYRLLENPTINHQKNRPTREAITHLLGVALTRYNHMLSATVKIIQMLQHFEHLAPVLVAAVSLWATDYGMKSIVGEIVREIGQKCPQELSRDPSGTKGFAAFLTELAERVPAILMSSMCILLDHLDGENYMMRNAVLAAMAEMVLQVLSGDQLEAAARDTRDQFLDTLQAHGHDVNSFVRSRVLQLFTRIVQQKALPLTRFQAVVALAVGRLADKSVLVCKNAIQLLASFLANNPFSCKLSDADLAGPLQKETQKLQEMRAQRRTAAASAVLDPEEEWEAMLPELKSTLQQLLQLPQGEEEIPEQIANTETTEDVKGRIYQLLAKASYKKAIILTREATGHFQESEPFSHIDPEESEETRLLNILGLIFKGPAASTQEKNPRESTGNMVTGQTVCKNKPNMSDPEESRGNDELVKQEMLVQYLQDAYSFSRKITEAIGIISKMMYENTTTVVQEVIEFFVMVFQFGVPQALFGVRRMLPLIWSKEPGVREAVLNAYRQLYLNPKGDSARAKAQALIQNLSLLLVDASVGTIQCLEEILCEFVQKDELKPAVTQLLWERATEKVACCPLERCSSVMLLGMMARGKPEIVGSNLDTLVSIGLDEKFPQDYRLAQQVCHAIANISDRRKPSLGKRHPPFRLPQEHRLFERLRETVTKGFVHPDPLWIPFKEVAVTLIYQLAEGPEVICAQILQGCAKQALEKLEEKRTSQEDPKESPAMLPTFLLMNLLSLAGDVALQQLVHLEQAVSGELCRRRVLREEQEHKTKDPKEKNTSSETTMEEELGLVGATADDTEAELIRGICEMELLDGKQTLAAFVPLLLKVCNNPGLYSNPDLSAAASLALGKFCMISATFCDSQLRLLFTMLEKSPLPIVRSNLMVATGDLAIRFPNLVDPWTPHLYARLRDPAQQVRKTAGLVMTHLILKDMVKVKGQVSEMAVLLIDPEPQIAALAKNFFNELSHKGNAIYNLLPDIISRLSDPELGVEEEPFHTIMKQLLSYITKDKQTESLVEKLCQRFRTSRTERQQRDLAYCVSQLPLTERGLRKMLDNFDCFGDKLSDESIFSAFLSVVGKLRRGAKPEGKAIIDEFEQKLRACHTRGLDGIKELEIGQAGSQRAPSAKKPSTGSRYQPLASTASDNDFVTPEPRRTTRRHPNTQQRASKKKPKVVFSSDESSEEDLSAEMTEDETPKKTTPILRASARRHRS
Chain of UniProt Q9Y6R0 (Q9Y6R0 whole entry, looked up): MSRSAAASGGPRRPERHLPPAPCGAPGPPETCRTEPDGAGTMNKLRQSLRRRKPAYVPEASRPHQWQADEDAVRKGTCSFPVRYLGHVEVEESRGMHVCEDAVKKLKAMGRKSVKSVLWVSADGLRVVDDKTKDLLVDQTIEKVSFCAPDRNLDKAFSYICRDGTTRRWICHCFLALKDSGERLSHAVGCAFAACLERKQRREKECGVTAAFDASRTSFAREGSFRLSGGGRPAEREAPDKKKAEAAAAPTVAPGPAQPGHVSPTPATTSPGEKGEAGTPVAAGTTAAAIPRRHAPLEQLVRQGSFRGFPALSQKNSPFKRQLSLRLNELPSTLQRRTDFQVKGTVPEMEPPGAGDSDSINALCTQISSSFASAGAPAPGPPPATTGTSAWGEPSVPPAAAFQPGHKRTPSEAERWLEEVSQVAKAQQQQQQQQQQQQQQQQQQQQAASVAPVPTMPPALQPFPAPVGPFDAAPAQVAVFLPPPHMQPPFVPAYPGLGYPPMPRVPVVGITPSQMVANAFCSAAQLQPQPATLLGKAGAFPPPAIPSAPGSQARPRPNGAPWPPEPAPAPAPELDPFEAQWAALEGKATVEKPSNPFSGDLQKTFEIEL
Chain of UniProt Q8TEW0 (Q8TEW0 whole entry, looked up): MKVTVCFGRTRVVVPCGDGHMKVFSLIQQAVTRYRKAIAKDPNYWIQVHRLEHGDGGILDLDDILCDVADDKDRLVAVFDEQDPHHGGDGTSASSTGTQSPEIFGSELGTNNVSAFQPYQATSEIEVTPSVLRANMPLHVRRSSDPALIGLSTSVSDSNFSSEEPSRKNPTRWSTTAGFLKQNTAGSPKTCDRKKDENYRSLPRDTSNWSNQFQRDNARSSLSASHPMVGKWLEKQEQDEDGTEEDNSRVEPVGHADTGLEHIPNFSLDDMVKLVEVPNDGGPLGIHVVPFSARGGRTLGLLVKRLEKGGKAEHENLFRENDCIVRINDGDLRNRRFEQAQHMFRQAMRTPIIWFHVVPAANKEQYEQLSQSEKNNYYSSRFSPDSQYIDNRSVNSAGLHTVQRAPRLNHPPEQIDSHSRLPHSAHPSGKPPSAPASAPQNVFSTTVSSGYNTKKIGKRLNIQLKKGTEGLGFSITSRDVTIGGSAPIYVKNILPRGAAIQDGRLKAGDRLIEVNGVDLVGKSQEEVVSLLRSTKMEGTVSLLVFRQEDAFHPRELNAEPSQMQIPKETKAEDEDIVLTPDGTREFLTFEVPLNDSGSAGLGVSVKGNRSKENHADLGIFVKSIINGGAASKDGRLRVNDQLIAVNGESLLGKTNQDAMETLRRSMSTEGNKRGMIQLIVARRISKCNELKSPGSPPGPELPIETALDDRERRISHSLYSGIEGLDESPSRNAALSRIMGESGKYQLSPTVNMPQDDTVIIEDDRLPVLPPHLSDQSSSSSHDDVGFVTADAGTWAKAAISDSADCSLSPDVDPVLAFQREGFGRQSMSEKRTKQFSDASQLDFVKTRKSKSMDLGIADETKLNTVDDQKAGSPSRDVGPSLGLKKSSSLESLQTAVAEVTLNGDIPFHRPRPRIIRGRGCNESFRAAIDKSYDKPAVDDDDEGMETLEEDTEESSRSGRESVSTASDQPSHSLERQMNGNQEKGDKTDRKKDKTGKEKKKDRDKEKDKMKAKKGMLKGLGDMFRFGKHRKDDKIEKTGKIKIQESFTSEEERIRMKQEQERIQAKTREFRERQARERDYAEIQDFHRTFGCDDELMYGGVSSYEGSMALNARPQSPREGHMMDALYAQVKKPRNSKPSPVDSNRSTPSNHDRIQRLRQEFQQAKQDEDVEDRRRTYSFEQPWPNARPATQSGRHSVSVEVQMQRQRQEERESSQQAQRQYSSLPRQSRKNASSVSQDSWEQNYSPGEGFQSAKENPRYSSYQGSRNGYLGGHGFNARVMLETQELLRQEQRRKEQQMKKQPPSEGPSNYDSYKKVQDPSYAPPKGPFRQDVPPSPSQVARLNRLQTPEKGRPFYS
Chain of UniProt Q9Y5B6 (Q9Y5B6 whole entry, looked up): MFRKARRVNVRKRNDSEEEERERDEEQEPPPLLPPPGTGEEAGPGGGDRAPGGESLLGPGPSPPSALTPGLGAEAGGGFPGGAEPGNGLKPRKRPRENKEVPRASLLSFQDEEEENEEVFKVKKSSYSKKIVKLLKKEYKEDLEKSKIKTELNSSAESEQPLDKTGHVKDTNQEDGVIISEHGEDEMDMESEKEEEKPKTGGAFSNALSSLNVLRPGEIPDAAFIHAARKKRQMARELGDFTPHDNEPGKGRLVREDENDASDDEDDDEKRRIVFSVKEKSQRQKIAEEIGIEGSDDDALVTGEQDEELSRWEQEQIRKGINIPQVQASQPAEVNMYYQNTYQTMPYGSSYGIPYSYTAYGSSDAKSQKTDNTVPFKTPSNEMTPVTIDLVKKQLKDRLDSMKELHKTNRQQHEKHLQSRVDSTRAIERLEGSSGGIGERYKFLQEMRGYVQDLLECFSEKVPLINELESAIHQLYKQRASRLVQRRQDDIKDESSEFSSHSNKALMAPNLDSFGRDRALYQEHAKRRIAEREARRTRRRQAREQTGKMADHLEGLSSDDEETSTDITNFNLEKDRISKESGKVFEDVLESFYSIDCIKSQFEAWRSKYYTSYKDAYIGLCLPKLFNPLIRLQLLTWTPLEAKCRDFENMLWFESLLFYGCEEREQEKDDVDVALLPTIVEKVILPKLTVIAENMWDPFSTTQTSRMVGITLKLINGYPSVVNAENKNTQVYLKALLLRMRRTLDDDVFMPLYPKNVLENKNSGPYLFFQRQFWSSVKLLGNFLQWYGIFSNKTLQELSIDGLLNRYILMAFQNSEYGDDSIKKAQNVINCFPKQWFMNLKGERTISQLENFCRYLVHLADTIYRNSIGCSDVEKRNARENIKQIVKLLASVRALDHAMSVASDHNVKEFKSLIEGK
Chain of UniProt Q9Y639 (Q9Y639 whole entry, looked up): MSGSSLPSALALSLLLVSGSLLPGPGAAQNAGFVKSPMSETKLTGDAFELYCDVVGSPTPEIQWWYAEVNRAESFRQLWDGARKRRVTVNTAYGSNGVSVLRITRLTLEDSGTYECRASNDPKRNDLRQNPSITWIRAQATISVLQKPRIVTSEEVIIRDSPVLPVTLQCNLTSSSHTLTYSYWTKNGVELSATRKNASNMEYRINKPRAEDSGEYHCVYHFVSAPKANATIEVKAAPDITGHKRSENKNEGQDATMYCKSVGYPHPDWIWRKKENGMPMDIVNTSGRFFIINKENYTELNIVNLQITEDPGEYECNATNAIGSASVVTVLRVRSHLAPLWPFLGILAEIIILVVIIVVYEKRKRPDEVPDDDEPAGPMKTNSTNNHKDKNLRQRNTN

log2 fold change, inactive:
NUMBL (UniProt Q9Y6R0) -0.023
OPA1 isoform 2 (UniProt O60313) -0.032
MTHFD1L (UniProt B7ZM99) 0.02
PARD3 (UniProt Q8TEW0) -0.021
NACC1 (UniProt Q96RE7) 0.002
NEDD8 (UniProt Q15843) 0.083
PANK4 (UniProt Q9NVE7) 0.018
NAA35 (UniProt Q5VZE5) -0.007
OGFR (UniProt Q9NZT2) 0.002
MTMR6 (UniProt Q9Y217) 0
OTC (UniProt P00480) -0.134
NELFCD (UniProt Q8IXH7) 0.047
NFATC2IP (UniProt Q8NCF5) 0.052
NUDT4 isoform 2 (UniProt Q9NZJ9) 0.01
NADK2 (UniProt Q4G0N4) -0.036
NUP98 (UniProt P52948) 0.029
NR3C1 isoform 3 (UniProt P04150) 0.048
PAXBP1 (UniProt Q9Y5B6) 0.015
NCAPD3 (UniProt P42695) 0.017
NPLOC4 isoform 2 (UniProt Q8TAT6) 0.019
N4BP2 (UniProt Q86UW6) 0.052
NCAPD2 (UniProt Q15021) 0.013
NCAPG (UniProt Q9BPX3) 0.011
NOSTRIN (UniProt Q8IVI9) 0.027
NUP160 (UniProt Q12769) 0.045
MT-CYB (UniProt P00156) -0.027
PARG (UniProt Q86W56) 0.029
OSGEP (UniProt Q9NPF4) -0.047
ORC3 isoform 2 (UniProt Q9UBD5) 0.007
MTHFD1, A0A384N5Y3 -0.01
NAA38 isoform 2 (UniProt Q9BRA0) 0.01
NPTN (UniProt Q9Y639) 0
NUP133 (UniProt Q8WUM0) -0.007
MSI2 (UniProt Q96DH6) -0.04
PAN2 isoform 2 (UniProt Q504Q3) -0.018
NPM3 (UniProt O75607) -0.017
